Experimental data taken from PubChem BioAssay (NCATS).
Records with an inconclusive call do not appear. Activity calls are given as the source filed them. Calls come from the whole dose curve; as a rule, active = well fitted cell-killing curve with a large enough effect; inconclusive = small, poorly fitted or top-dose-only effect, or effect the other way; inactive = flat fitted curve, though single readings scatter.

Legend:
Assay in all cases: Primary qHTS to identify gynecologic anti-cancer compounds using libraries of approved drugs and bioactive compounds (AID 1345084); note: nearly all actives have a fitted effect of over 55% in size
[1] = test system: CASKI; details: Gynecologic cancer cell panel viability, ATPlite luminescence, 48 h; series mostly up to 57.5 µM
Outline: (§1)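 Measured: luminescence after ATPlite addition (15 min, RT). Exposure: 48 h, 37 C, 5% CO2.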

[2] = test system: Es-2; details: Gynecologic cancer cell panel viability, ATPlite luminescence, 48 h; series mostly up to 57.5 µM
Outline: as §1

[3] = test system: HeLa; details: Gynecologic cancer cell panel viability, ATPlite luminescence, 48 h; series mostly up to 57.5 µM
Outline: as §1

[4] = test system: Hek293T; details: Gynecologic cancer cell panel viability, ATPlite luminescence, 48 h, control line for the selectivity index; series mostly up to 57.5 µM
Outline: as §1

[5] = test system: JEG-3; details: Gynecologic cancer cell panel viability, ATPlite luminescence, 48 h; series mostly up to 57.5 µM
Outline: as §1

[6] = test system: OV90; details: Gynecologic cancer cell panel viability, ATPlite luminescence, 48 h; series mostly up to 57.5 µM
Outline: as §1

[7] = test system: PA-1; details: Gynecologic cancer cell panel viability, ATPlite luminescence, 48 h; series mostly up to 57.5 µM
Outline: as §1

[8] = test system: SKOV3; details: Gynecologic cancer cell panel viability, ATPlite luminescence, 48 h; series mostly up to 57.5 µM
Outline: as §1

[9] = test system: Tov-21-G; details: Gynecologic cancer cell panel viability, ATPlite luminescence, 48 h; series mostly up to 57.5 µM
Outline: as §1

[10] = test system: Tov112D; details: Gynecologic cancer cell panel viability, ATPlite luminescence, 48 h; series mostly up to 57.5 µM
Outline: as §1
% is set by controls: 0 for no effect and ±100 for the full control effect.

CCCCCCCC/C=C\CCCCCCCCN
inactive: Potency [1] | Potency [2] | Potency [3] | Potency [4] | Potency [5] | Potency [6] | Potency [7] | Potency [8] | Potency [9] | Potency [10]

OCc1ccccn1
inactive: Potency [1] | Potency [2] | Potency [3] | Potency [4] | Potency [5] | Potency [6] | Potency [7] | Potency [8] | Potency [9] | Potency [10]

COc1cc(C(=S)N2CCOCC2)ccc1O
inactive: Potency [1] | Potency [2] | Potency [3] | Potency [4] | Potency [5] | Potency [6] | Potency [7] | Potency [8] | Potency [9] | Potency [10]

OCCOCCN1CCN(C2=Nc3ccccc3Sc3ccccc32)CC1
inactive: Potency [1] | Potency [2] | Potency [3] | Potency [4] | Potency [5] | Potency [6] | Potency [7] | Potency [8] | Potency [9] | Potency [10]

CCCCCCCCCCCCCCCC(=O)O
inactive: Potency [1] | Potency [2] | Potency [3] | Potency [4] | Potency [5] | Potency [6] | Potency [7] | Potency [8] | Potency [9] | Potency [10]

CC(C)Cc1ccc(CC(=O)O)cc1
inactive: Potency [1] | Potency [2] | Potency [3] | Potency [4] | Potency [5] | Potency [6] | Potency [7] | Potency [8] | Potency [9] | Potency [10]

CC(C)(C)CC(C)(C)c1ccc(O)c(-n2nc3ccccc3n2)c1
inactive: Potency [1] | Potency [2] | Potency [3] | Potency [4] | Potency [5] | Potency [6] | Potency [7] | Potency [8] | Potency [9] | Potency [10]

CC(=O)O[C@]1(C(C)=O)CC[C@H]2[C@@H]3C=C(Cl)C4=CC(=O)CC[C@]4(C)[C@H]3CC[C@@]21C
inactive: Potency [1] | Potency [2] | Potency [3] | Potency [4] | Potency [5] | Potency [6] | Potency [7] | Potency [8] | Potency [9] | Potency [10]

COc1ccc(/C=N/NC(=O)c2ccncc2)cc1OC
inactive: Potency [1] | Potency [2] | Potency [3] | Potency [4] | Potency [5] | Potency [6] | Potency [7] | Potency [8] | Potency [9] | Potency [10]

CC(C)(C)NCC(O)COc1cccc2c1C[C@H](O)[C@H](O)C2 (stereo not given in full)
inactive: Potency [1] | Potency [2] | Potency [3] | Potency [4] | Potency [5] | Potency [6] | Potency [7] | Potency [8] | Potency [9] | Potency [10]

N=C(N)N1CCc2ccccc2C1
inactive: activity change, negative = cytotoxicity [1] -9.81% [at 6.55 µM] | activity change, negative = cytotoxicity [2] -6.19% [at 6.55 µM] | activity change, negative = cytotoxicity [3] -13.2% [at 6.55 µM] | activity change, negative = cytotoxicity [4] 5.39% [at 6.55 µM] | activity change, negative = cytotoxicity [5] -0.277% [at 6.55 µM] | activity change, negative = cytotoxicity [6] 0.455% [at 6.55 µM] | activity change, negative = cytotoxicity [7] -0.819% [at 6.55 µM] | activity change, negative = cytotoxicity [8] -11.6% [at 6.55 µM] | activity change, negative = cytotoxicity [9] -1.06% [at 6.55 µM] | activity change, negative = cytotoxicity [10] -0.978% [at 6.55 µM]

CCCCOC(=O)CC(CC(=O)OCCCC)(OC(C)=O)C(=O)OCCCC
inactive: Potency [1] | Potency [2] | Potency [3] | Potency [4] | Potency [5] | Potency [6] | Potency [7] | Potency [8] | Potency [9] | Potency [10]

COc1ccc2c(c1)c1c3n2CCN(C)C3=NCC1
inactive: Potency [1] | Potency [2] | Potency [3] | Potency [4] | Potency [5] | Potency [6] | Potency [7] | Potency [8] | Potency [9] | Potency [10]

CC(C)=CCOc1ccc(/C=C/C(=O)c2ccc(OCC=C(C)C)cc2OCC(=O)O)cc1
inactive: Potency [1] | Potency [2] | Potency [3] | Potency [4] | Potency [5] | Potency [6] | Potency [7] | Potency [8] | Potency [9] | Potency [10]

NS(=O)(=O)Cc1noc2ccccc12
inactive: Potency [1] | Potency [2] | Potency [3] | Potency [4] | Potency [5] | Potency [6] | Potency [7] | Potency [8] | Potency [9] | Potency [10]

O=C1[C@H](CC[C@H](O)c2ccc(F)cc2)[C@@H](c2ccc(O)cc2)N1c1ccc(F)cc1
inactive: Potency [1] | Potency [2] | Potency [3] | Potency [4] | Potency [5] | Potency [6] | Potency [7] | Potency [8] | Potency [9] | Potency [10]

CN(Cc1ccc(C(C)(C)C)cc1)Cc1cccc2ccccc12
inactive: Potency [1] | Potency [2] | Potency [3] | Potency [4] | Potency [5] | Potency [6] | Potency [7] | Potency [8] | Potency [9] | Potency [10]

CCOCCn1c(N2CCCN(C)CC2)nc2ccccc21
inactive: Potency [1] | Potency [2] | Potency [3] | Potency [4] | Potency [5] | Potency [6] | Potency [7] | Potency [8] | Potency [9] | Potency [10]

CCOC(=O)[C@H](CCc1ccccc1)N[C@@H](C)C(=O)N1[C@H](C(=O)O)C[C@@H]2CCC[C@@H]21
inactive: Potency [1] | Potency [2] | Potency [3] | Potency [4] | Potency [5] | Potency [6] | Potency [7] | Potency [8] | Potency [9] | Potency [10]

NC(=O)C1(N2CCCCC2)CCN(CCCC(=O)c2ccc(F)cc2)CC1
inactive: Potency [1] | Potency [2] | Potency [3] | Potency [4] | Potency [5] | Potency [6] | Potency [7] | Potency [8] | Potency [9] | Potency [10]

CCOC(=O)Nc1ccc2c(c1)N(C(=O)CCN1CCOCC1)c1ccccc1S2
inactive: Potency [1] | Potency [2] | Potency [3] | Potency [4] | Potency [5] | Potency [6] | Potency [7] | Potency [8] | Potency [9] | Potency [10]
